Screens from PubChem.
IL1B NFkB inh: blocks IL-1B driven NFkB nuclear translocation in HUVEC cells. HUVEC IL-1B NFkB p65 nuclear translocation imaging. inhibition, % at 2 µM. 94,000 compounds, 0.43% hits;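 active = inhibition above about 30% together with a positive call from visual inspection of the well image, limit read from the data; inconclusive = inhibition above a set limit but visual check negative; inactive = inhibition not above a set limit, visual check negative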;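 also: nuclear over cytoplasmic p65 intensity ratio measured by imaging; 0% = IL-1B stimulated DMSO wells and 100% = unstimulated DMSO wells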
HUVEC tox IL1B: toxic to HUVEC cells under IL-1B stimulation | HUVEC cell count loss, Hoechst imaging, IL-1B stimulated | AID 845 | cell count reduction, % at 2 µM | 94,000 compounds, 0.41% hits;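 active = cell count reduction more than 3 SD above the screen-wide mean, cut at about 70% in these data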;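 also: normalized per plate to untreated control cells as the no-loss baseline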
Cav3 T inh: blocks human Cav3.2 T-type calcium channel. O95180. Cav3.2-expressing cells, Fluo-4 calcium fluorescence FDSS; stronger effect = lower value. B-score at 10 µM. 100,000 compounds, 4% hits;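 active = single-dose well whose peak fluorescence ratio is a statistical outlier from its plate by either plate-standardised score or position-corrected B-score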
sEH inhibitor: soluble epoxide hydrolase (human) inhibition; recombinant human sEH enzymatic activity assay; 91,000 compounds, 0.34% hits; inhibition, % at 2 µM; in the data active = inhibition above about 80%
Target sequence (P34913 whole entry, looked up): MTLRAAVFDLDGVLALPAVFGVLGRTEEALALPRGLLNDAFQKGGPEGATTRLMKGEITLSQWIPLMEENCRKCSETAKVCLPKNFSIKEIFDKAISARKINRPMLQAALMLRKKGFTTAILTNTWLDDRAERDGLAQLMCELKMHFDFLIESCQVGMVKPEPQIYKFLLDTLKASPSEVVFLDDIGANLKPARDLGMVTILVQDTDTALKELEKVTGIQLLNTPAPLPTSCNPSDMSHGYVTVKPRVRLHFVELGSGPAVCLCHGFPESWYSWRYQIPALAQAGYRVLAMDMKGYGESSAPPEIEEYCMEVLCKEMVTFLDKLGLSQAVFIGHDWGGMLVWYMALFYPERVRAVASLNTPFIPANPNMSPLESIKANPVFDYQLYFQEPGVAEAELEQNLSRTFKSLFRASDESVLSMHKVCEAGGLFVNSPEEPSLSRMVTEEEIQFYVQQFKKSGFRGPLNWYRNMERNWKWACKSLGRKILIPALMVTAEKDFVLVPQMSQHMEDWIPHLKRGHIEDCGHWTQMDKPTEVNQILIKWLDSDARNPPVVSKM
IL1B NFkB pot: enhances IL-1B driven NFkB nuclear translocation. HUVEC IL-1B NFkB p65 nuclear translocation imaging. activation, % at 2 µM. 94,000 compounds, 0.3% hits. AID 819;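 active = activation above 40%, about the mean plus 3 SD, also judged a hit on visual image review; inconclusive = activation above 40% but not a hit on visual review; inactive = activation not above 40% and no visual hit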;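 also: percent activation is computed from the nuclear over cytoplasmic p65 intensity ratio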
sEH activator: soluble epoxide hydrolase (human) activation; purified human sEH enzymatic activity, activator screen; 91,000 compounds, 0.04% hits; P34913; activation, % at 2 µM; AID 717; in the data active = activation above about 37%
Starred values were filed as active, the others as inactive; ? = inconclusive; . = no result given. The list is not random: actives were taken first. Their share in the collection is about 4.6%.

SMILES	IL1B NFkB inh	HUVEC tox IL1B	Cav3 T inh	sEH inhibitor	IL1B NFkB pot	sEH activator
COC(=O)C1=NN(C(=O)c2ccc(C)cc2)C(O)(c2ccc(Cl)cc2)C1 (centres undefined)	4	20	-3.2*	6	-2	-4
CCC(c1nnnn1Cc1ccco1)N1CCN(C(=O)c2ccco2)CC1 (centres undefined)	-5	0	0.81	.	5	.
COc1ccc(C(c2nnnn2C2CCCCC2)N2CCN(c3ccccc3)CC2)cc1 (centres undefined)	-1	-6	.	3	1	-6
CC(C)(C)NS(=O)(=O)c1ccc(CCC(=O)Nc2cc(Cl)ccc2Oc2ccccc2)cc1	-5	5	-5.3*	2	5	0
CC(Oc1ccc(Cl)cc1)c1ccnn1S(=O)(=O)c1ccc(Cl)cc1 (centres undefined)	-8	-26	-2.1	3	8	-1
CCC(C)NC(=O)CO/N=C/c1ccc(C(=O)OC)cc1 (centres undefined)	22	-27	0.29	-4	-22	4
COc1cccc(OC)c1OCCCc1c(C)n[nH]c1C	-34	-1	0.24	.	34	.
Cn1c(=NC(=O)CN2C(=O)C3CC=CCC3C2=O)sc2ccccc21 (centres undefined)	0	-12	1.2	-1	0	0
CN(C)c1ccc(/C=N/NC(=O)c2ccc(Cl)cc2)cc1	50*	-30	-1.3	7	-50	-4
CCCCOC(=O)Nc1ccc(C)c(Cl)c1	28	91*	.	-6	-28	5
O=C(CSc1nc(N2CCCCC2)nc(N2CCCCC2)n1)c1ccccc1	12	-6	-4.2*	5	-12	-5
Cc1ccc(N2C(=O)N(CC(=O)NC(c3ccccc3)c3ccccc3)C(=O)C2C)cc1 (centres undefined)	-5	10	-10*	13	5	-11
CCOC(=O)c1sc(NC(=O)CN2C(=O)c3cccc4cccc(c34)C2=O)nc1C	4	-21	-0.28	15	-4	-17
O=C(c1ccc(Cl)cc1)N1CCC(c2nc(-c3cccs3)no2)CC1	-16	8	-3.1	-10	16	10
CC(=O)Nc1ccc(NC(=O)COC(=O)c2ccc(C)s2)cc1	-21	-24	-0.57	3	21	-4
CC1(C)CC(=O)C(C=NCCN2CCN(C(=O)c3ccccc3)CC2)=C(O)C1	-20	-152	0.34	6	20	-5
CCOC(=O)c1ccc(NC(=O)CC2C(=O)N(c3ccc(F)cc3)C(=O)N2CCC(C)C)cc1 (centres undefined)	3	-19	-4.5*	1	-3	0
O=C(Cn1nc(Cc2cccnc2)c2ccccc2c1=O)NCc1ccc(F)cc1	-15	-6	0.09	.	15	.
Cc1cc(NC(=O)CCC(=O)N(Cc2cccs2)C(C(=O)NC2CCCC2)c2ccccc2)no1 (centres undefined)	2	-40	-8.7*	0	-2	2
Cc1oc(-c2ccccc2F)nc1CN1CCC(C(=O)NCCC2=CCCCC2)CC1	-4	-14	-5.7*	89*	4	-89
Cc1sc(NC(=O)C2CCCCC2C(=O)O)c(C(N)=O)c1-c1ccccc1 (centres undefined)	-13	-60	0.72	1	13	-1
CCCc1cc(=O)[nH]c(NCc2ccc(Cl)cc2)n1	0	90*	-1.3	-4	0	1
Cn1cccc1Cc1nnc(SCC(=O)N2CCCC2)n1CCc1ccccc1	6	-14	0.87	9	-6	-6
O=C1CSC(c2ccccc2F)N1c1cc(Cl)ccc1O (centres undefined)	-4	-16	-3.7*	2	4	-3
CN1c2ccccc2C(O)=C(C(=S)Nc2ccc(Cl)cc2)S1(=O)=O	-3	-2	-7.4*	0	3	2
SMILES	IL1B NFkB inh	HUVEC tox IL1B	Cav3 T inh	sEH inhibitor	IL1B NFkB pot	sEH activator
Cc1ccccc1-n1c(SCC(=O)N2CCCC2)nnc1-c1ccccn1	-19	19	0.81	-1	19	3
Cc1cccc(N(C)C(=O)c2cc3cc4ccc(C)cc4nc3o2)c1	-13	6	-5.1*	7	13	-8
CCCCNC(=O)NS(=O)(=O)c1ccc(C(=O)OC)o1	-6	46	0.32	-9	6	15
CC(=O)OC1CC(C)N(C(=O)c2ccccc2)c2ccc(C)cc21 (centres undefined)	23	-6	0.11	-1	-23	1
O=C(COc1ccccc1)Nc1nnc(-c2ccc(Cl)s2)o1	.	.	-4.8*	.	.	.
CC1CN(Cc2nc3c(c(=O)n(C)c(=O)n3C)n2Cc2ccccc2)CC(C)O1 (centres undefined)	-1	-10	0.013	21	1	-19
Cc1ccc(S(=O)(=O)NNc2ccccc2)cc1	-7	-13	-0.15	1	7	3
Cc1ccc(S(=O)(=O)Nc2ccccc2-c2ccccc2)cc1	-6	5	-5.8*	-3	6	5
C=CCN1C(=O)N(/C=C/C)c2cccc3cccc1c23	-5	-19	-5*	-6	5	4
O=C(NCc1nnc(SC/C=C/c2ccccc2)o1)c1ccco1	15	44	-2.2	-7	-15	9
Cc1c(NC2=C(Cl)C(=O)N(c3ccccc3)C2=O)c(=O)n(-c2ccccc2)n1C	-7	-2	-0.32	5	7	-4
CCOC(=O)C1=C(c2ccccc2)Nc2ncnn2C1c1cc(OC)cc(OC)c1OC (centres undefined)	.	.	1.7	.	.	.
Cc1ccc(S(=O)(=O)Nc2cc(C)c(O)c(S(=O)(=O)c3ccc(C)cc3)c2)cc1	-8	-9	-3.7*	10	8	-10
O=S(=O)(c1cc(Cl)cc(Cl)c1)N1CCCC1c1nc2ccccc2s1 (centres undefined)	-6	-35	0.77	-9	6	12
CC(C)C(CCNC(=O)CC(Cc1ccccc1)c1ccco1)c1ccco1 (centres undefined)	0	0	-6.8*	46	0	-46
CCc1cc(C(=O)NNC(=S)Nc2ccccc2C)cs1	6	10	-0.64	-2	-7	4
COc1ccc(C2CC(=O)c3cnc(NC(=O)c4ccccc4)nc3C2)c(OC)c1 (centres undefined)	-10	-19	-3.3*	-5	10	3
COc1ccc(C(=O)Nc2cc(Cl)cc(Cl)c2)c(OC)n1	8	-7	1.3	.	-8	.
Cc1ccc(OCC(=O)NC2CCS(=O)(=O)C2)cc1 (centres undefined)	.	.	-4.7*	-8	.	8
Cc1ccc(CNC(=O)C(=O)NCC2OCCN2S(=O)(=O)c2ccc3c(c2)OCCO3)cc1 (centres undefined)	.	.	-4.5*	.	.	.
Cc1ccc(C)c(C(=O)n2cnnc2N)c1	-9	-1	0.23	-13	9	13
CCN(Cc1ccccc1)S(=O)(=O)c1ccc(C(=O)Nc2nnc(C3CC3)o2)cc1	10	-9	-5.6*	8	-10	-4
Cc1ccc(C)c(NC(=S)NNC(=O)c2csc3c2CCCC3)c1	-1	-10	-5.3*	17	1	-15
O/N=C(\c1ccc(Cl)cc1Cl)c1ncc(C(F)(F)F)cc1Cl	3	-2	-6.8*	3	-3	-4
O=C1c2ccccc2C(=O)N1CC1CCCO1 (centres undefined)	-17	-19	0.39	2	17	-2
